# Test results published in PubChem BioAssay AID1626 (SRMLSC, 2009).
# The campaign covered roughly 220,000 compounds. About 2,000 (0.91%) were called active. Inconclusive results (about 2%) are left out. Only a sample is shown. Results with a measured potency or affinity are listed apart. Values without a mark were called inactive. No stated cut-off is given here; in the data, inconclusive means inhibition above about 80% without an active follow-up result; inactive means below that; test concentration not stated here.
# Assay: M. tuberculosis H37Rv growth inhibitors, H37Rv strain (AID 1626);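 further: bacteria incubated seven days before Alamar blue readout; 0% = bacteria only wells and 100% = bacteria with antibiotic wells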
# Settings: hits give high values, concentration not given here
row,Compound,inhibition [%]
1,O=C(OCc1ccccc1)C1=NNC2C(=O)N(Cc3ccccc3)C(=O)C12 (centres undefined),8.28
2,COCCn1c(SCC(=O)N2CC(=O)Nc3ccccc32)nc2ccccc2c1=O,14.5
3,CCc1ccc(-c2cc(C(F)(F)F)n3nc(C(=O)Nc4c(C)nn(Cc5ccccc5Cl)c4C)cc3n2)s1,-4.86
4,CCc1ccc(-c2cc(C(F)(F)F)n3nc(C(=O)Nc4c(C)nn(Cc5ccccc5C)c4C)cc3n2)s1,2.87
5,O=S(=O)(Nc1ccc(C(F)(F)F)cc1)c1cnc[nH]1,-0.2
6,CCOC(=O)C(C(=O)OCC)N(C#N)c1nc(C)cc(C)n1,-14
7,CCOC(=O)N1CCN(Cc2nc(-c3cccc(C)c3)no2)CC1,-1.51
8,CCOC(=O)CNC(=O)CSc1nnc(-c2cccc(C)c2)n1-c1ccc(OC)cc1,3.71
9,CCOC(=O)CNC(=O)CSc1nnc(SCC(=O)NCC(=O)OCC)s1,-11.7
10,CCOC(=O)CSc1nc(-c2ccc(OC)cc2)ns1,57.1
11,CCOC(=O)CSc1nc(-c2ccccc2)nc2ccccc12,-6.27
12,Cc1cccc(-c2nsc(SCC(=O)Nc3nccs3)n2)c1,10.4
13,CCOC(=O)CNC(=O)CSc1nnc(-c2ccccc2)c(-c2ccccc2)n1,-8.15
14,Cc1cccc(-c2nsc(SCC(=O)c3ccc(Cl)cc3)n2)c1,94
15,COc1ccc(C2=NOC(C(=O)N3CCN(c4ccccc4OC)CC3)C2)cc1 (centres undefined),10.3
16,COc1ccc(NC(=O)COC(=O)Cc2ccc(Br)cc2)cc1,15.8
17,Cn1c2ccccc2c(=O)c2c(=O)n(Cc3ccco3)c(-c3ccc(C(C)(C)C)cc3)nc21,50.6
18,Cc1c(F)cccc1NC(=O)CCC(=O)O,0.24
19,O=C(c1cnc2sccn2c1=O)N1CCCc2ccccc21,0.62
20,CNC(=O)CSCCn1c(SCC(=O)NC)nc2ccccc2c1=O,-1.73

row,Compound,inhibition [%]
1,CC(=O)c1cccc(NC(=O)C(C)OC(=O)CNC(=O)c2ccc(C)s2)c1 (centres undefined),-1.06
2,O=C(O)c1ccc(CSc2ncn[nH]2)cc1,-5.36
3,Clc1ccc(CSc2ncn[nH]2)cc1,74.3
4,Cc1ccc(C)c(N(C)S(=O)(=O)c2cccc3nsnc23)c1,-5.61
5,COc1cccc(NC(=S)N(Cc2ccccn2)Cc2ccccc2Cl)c1,8.54
6,CCn1c(=O)cc(NC2=NCC(C)CN2c2cccc(Cl)c2)n(C)c1=O (centres undefined),-2.51
7,CCCCc1ccc(NC(=O)COc2ccc(C(=O)Nc3ccccc3C)cc2)cc1,73.6
8,Cc1ccc(OCC(=O)Nc2ccccc2F)cc1C,2.33
9,O=C(N/N=C/c1ccccc1C(F)(F)F)c1ccc(O)cc1,-4.67
10,CCOc1ccc(/C=C/C2=NNC(=O)CC2)cc1,-3.64
11,CCCCn1c(N2CCC(Cc3ccccc3)CC2)nc2c1c(=O)[nH]c(=O)n2C,46.5
12,CCCn1c(N2CCC(Cc3ccccc3)CC2)nc2c1c(=O)[nH]c(=O)n2C,12.4
13,Oc1c(Br)cc(Cl)cc1C=Nc1ccc(N2CCOCC2)cc1,7.51
14,O=S(=O)(CCn1cccc1)CCn1cccc1,8.4
15,COc1cc(/C=N/NC(=O)c2c(-c3ccccc3)noc2C)cc(OC)c1OC,-3.6
16,COc1ccc(CNC(=O)COC(=O)CCc2nc3ccccc3c(=O)[nH]2)cc1,5.36
17,FC(F)(F)c1ccc(CN2C[C@@H]3C(c4ccc(Cl)nc4)C4(c5ccccc5)CC3(C4)[C@H]2c2ccccc2)cc1 (some centres undefined),7.77
18,CN1C[C@@H]2C(c3ccccc3)C3(c4cccnc4)CC2(C3)[C@H]1c1ccccc1 (some centres undefined),1.01
19,FC(F)(F)c1ccc(CN2C[C@@H]3C(c4ccc(C(F)(F)F)cc4)C4(c5cccnc5)CC3(C4)[C@H]2c2ccccc2)cc1 (some centres undefined),9.04
20,FC(F)(F)c1ccc(C2[C@H]3CN(CC4CCCCC4)[C@H](c4ccccc4)C34CC2(c2cccnc2)C4)cc1 (some centres undefined),19.8

row,Compound,inhibition [%]
1,c1ccc(C2[C@H]3CN(CC4CCCCC4)[C@H](c4ccccc4)C34CC2(c2ccccc2)C4)cc1 (some centres undefined),6.4
2,CN1C[C@@H]2C(c3ccc(C(F)(F)F)cc3)C3(c4ccccc4)CC2(C3)[C@H]1c1ccccc1 (some centres undefined),2.02
3,CCOC(=O)Cn1nc(C)n(-c2ccc(C(C)C)cc2)c1=O,1.38
4,CCCc1nc2c(sc3nc4c(cc32)COC(C)(C)C4)c(=O)n1CCN(C)C,-6.58
5,Cc1ccccc1Nc1c(-c2ccc(N3CCOCC3)cc2)nc2cnccn12,-3.6
6,CC[C@H](CO)Nc1nc(Nc2cccc(Cl)c2)c2ncn(C(C)C)c2n1,15.3
7,CC(C)C[C@H](CO)Nc1nc(Nc2cccc(Cl)c2)c2ncn(C(C)C)c2n1,28.8
8,CCN(CC)S(=O)(=O)c1cccc(C(=O)N[C@H](C(=O)NCc2ccc(Cl)cc2)C(C)C)c1,6.08
9,COc1cc(C(=O)NCC(C)C)c([N+](=O)[O-])cc1OC,3.27
10,CCCCOc1ccc(Br)cc1CSC(=N)N,2.99
11,CCCOc1ccc(Br)cc1CSC(=N)N,-1.31
12,O=C(Nc1nnc(C2=COCCO2)o1)c1ccc(S(=O)(=O)N2CCCCC2)cc1,78.6
13,O=C(Nc1nnc(C2=COCCO2)o1)c1ccc(S(=O)(=O)N2CCCC2)cc1,-3.71
14,N#CCCN(CCC#N)S(=O)(=O)c1ccc(C(=O)Nc2nnc(C3=COCCO3)o2)cc1,-6.19
15,CC(=O)Nc1nnc(C2=COCCO2)o1,0.04
16,CCCC(=O)Nc1nnc(-c2ccc3c(c2)OCCO3)o1,57.4
17,O=C(NCc1ccccc1)c1ccc2c(c1)OCCO2,-7.22
18,O=C(Nc1nnc(C2=COCCO2)o1)c1ccc(S(=O)(=O)N2CCOCC2)cc1,7.6
19,CCCCC(=O)Nc1nnc(C2=COCCO2)o1,2.42
